# Measured values from the supplement of paper PMC3334620.
# Over roughly 33,000 sequences, “E-score (-0.5 to 0.5)” has its median near -0.021; the highest 2% begin near 0.32. The entries come from a sample that favours the highest values as a whole.
# Target: T1, Zap1 (UniProt P47043)
# T1 sequence: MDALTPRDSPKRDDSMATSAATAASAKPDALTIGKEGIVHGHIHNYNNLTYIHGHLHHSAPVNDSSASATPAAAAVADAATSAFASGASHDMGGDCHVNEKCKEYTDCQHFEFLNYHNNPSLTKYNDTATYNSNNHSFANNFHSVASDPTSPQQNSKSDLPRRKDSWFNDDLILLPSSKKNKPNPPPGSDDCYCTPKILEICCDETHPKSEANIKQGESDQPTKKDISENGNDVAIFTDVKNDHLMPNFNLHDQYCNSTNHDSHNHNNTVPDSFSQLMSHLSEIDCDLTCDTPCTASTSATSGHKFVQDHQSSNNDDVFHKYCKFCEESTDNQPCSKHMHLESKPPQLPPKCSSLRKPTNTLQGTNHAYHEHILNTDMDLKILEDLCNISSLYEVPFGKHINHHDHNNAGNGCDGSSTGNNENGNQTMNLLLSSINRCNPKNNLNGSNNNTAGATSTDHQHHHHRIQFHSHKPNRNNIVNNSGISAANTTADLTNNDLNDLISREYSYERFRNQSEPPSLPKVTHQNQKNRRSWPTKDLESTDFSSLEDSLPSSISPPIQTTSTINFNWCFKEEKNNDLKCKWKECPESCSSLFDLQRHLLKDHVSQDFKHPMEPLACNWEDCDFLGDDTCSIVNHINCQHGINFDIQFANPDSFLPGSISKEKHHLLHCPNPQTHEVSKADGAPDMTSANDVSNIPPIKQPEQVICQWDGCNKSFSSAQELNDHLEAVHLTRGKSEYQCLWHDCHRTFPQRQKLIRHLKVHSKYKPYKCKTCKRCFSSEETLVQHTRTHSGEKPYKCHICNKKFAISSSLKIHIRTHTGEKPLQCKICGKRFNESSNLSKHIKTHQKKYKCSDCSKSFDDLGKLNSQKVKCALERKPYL
# Assay: PBM E-score (8-mer binding enrichment) (E-score (-0.5 to 0.5)); higher = stronger / more preferred TF binding
# Settings: protein concentration: 200 nM; construct: GST-full length
# Summary of the method: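 Using PURExpress in vitro transcription/translation, GST-tagged yeast transcription factors were made in full-length or DNA-binding-domain form. These were applied at about 100-200 nM to double-stranded universal all-10-mer Agilent arrays, and bound protein was detected with fluorescent anti-GST. Scans were normalised with masliner before the Universal PBM Analysis Suite assigned E-scores to ungapped eight-base words pooled with their reverse complements.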
row,Sequence,PBM E-score
1,CGGGTTGA,0.24
2,CTTGACCC,0.311
3,GTTCAAAA,0.0198
4,AGCCTTTA,0.132
5,ACCTTGCT,0.218
6,GACAGTAA,0.0265
7,CATCGACC,-0.0318
8,AAGGGTCG,0.36
9,ACCCTATG,0.368
10,CACTGGTC,-0.0725
11,CGCGGTTA,0.452
12,CCAATGCA,-0.0366
13,GAAATAAC,0.221
14,CCCCTTAG,0.107
15,CTACCCCA,0.139
16,ATGGGTCC,0.263
17,CCGGGTGA,0.218
18,CCATAAAA,0.12
19,GAACCTCA,0.189
20,GTTGTATA,0.117
21,ATTTCTGG,0.0521
22,AACCCAAG,0.346
23,AACCTTTG,0.377
24,AAACAGTG,0.0759
25,CACCCCTA,0.0983
26,GCCCCACC,0.283

row,Sequence,PBM E-score
1,CACCTCTC,-0.242
2,ACCTGTTG,0.265
3,AACTGTTG,-0.147
4,GTACCCCA,0.35
5,AGTGTACC,0.0741
6,ACTATGGA,-0.0878
7,CAAGGGCA,-0.182
8,CCAGGCCG,-0.0809
9,CGTTACGA,0.121
10,ATGACCCC,0.385
11,GCTGGTGA,0.0777
12,CAGTAACG,0.0273
13,ACCTCGTA,0.189
14,AGATACCC,0.325
15,CCGGTACC,0.414
16,AGGTTGTG,0.349
17,CCCCTTCA,-0.105
18,CGTTTGGA,0.0241
19,CAGCTGGC,-0.0978
20,ATGAGCAT,0.049
21,CCGTCCTC,-0.191
22,AACCCCCT,-0.187
23,CTGATTCA,-0.158
24,CTGGTCAC,0.148
25,AAGGTCTG,0.15
26,GTTATTTA,0.325

row,Sequence,PBM E-score
1,TGCCCTAA,-0.171
2,ACATAACC,0.454
3,ATCCCCTA,0.0194
4,AAATAACG,0.042
5,AGTCATTA,-0.17
6,CGGTTTAA,0.0515
7,AGATAACT,-0.118
8,TCGGGTAA,0.24
9,ATGGTAAG,-0.124
10,AGTGACCA,0.247
11,ACACTCGT,-0.0522
12,AGTCAGGC,-0.101
13,CACTACCC,0.367
14,AAGGTCGC,0.193
15,ACGGTTGG,-0.0119
16,GCCTCAAA,0.00889
17,AGAGAATC,-0.152
18,CATTAACC,0.379
19,GCGACACC,0.0184
20,AAGTTAGT,-0.0228
21,CAAGTGTA,-0.0404
22,CACCACAA,0.147
23,AACAACCC,0.408
24,ACCCGTAC,0.0183
25,GGCGATCA,-0.283
26,GCCACCTA,-0.103

row,Sequence,PBM E-score
1,TACCTAAA,0.199
2,CTCAGGCA,-0.158
3,GATACCAC,0.183
4,AGAGCAAG,-0.196
5,GCGGTACC,0.418
6,GGAGGGAA,-0.213
7,ATACCCTC,0.323
8,CTTAACGA,-0.00709
9,ACAGGGTA,0.366
10,GCGGTTAC,0.452
11,CCCCCACC,-0.378
12,ACCTCGTG,0.348
13,AGAGTACT,-0.144
14,GGGGTTCA,0.0745
15,ACCCTGTG,0.367
16,CTCCTGTA,-0.0674
17,ATGTTAAG,-0.0536
18,CCACTTTC,-0.101
19,AAGGTCTC,0.162
20,ACTGCTAT,-0.0537
21,AACCGCGT,0.227
22,CCCCTGAC,0.113
23,GCCACAAA,0.221
24,GCTGAGAA,-0.156
25,AAGCGTTA,-0.0244
26,ATATGACG,-0.122

row,Sequence,PBM E-score
1,ATACCCGA,0.224
2,ACCTTTAG,0.348
3,CCTGGGGA,-0.183
4,GCAATAGC,-0.122
5,GCCGGTGA,0.0983
6,AAAGGACA,0.177
7,GCAACCCC,0.342
8,TGTGAGAA,-0.0687
9,AGGGTACA,0.337
10,ACCATAAA,0.384
11,ATGGTGCA,0.0684
12,ATAGGAAC,0.0152
13,ACCTTTGG,0.236
14,ATACTCTA,-0.0192
15,AAGATGCG,-0.058
16,ACCCCTCT,0.174
17,CGAGCGCC,-0.202
18,AACCGGTA,0.0841
19,CGTGACGC,-0.134
20,CCGTTATA,0.103
21,ACCATAAC,0.399
22,AACTAACG,0.166
23,GATCAGAA,-0.106
24,CGTCAGTC,-0.206
25,CAGCGCAG,-0.221
26,GTTGGGAA,0.0568

row,Sequence,PBM E-score
1,TCATGCGA,-0.00209
2,TTTGAAAA,0.273
3,ACGGCTCC,-0.198
4,AGGGTATC,0.364
5,GAGAGAGC,-0.261
6,CCCACTTA,-0.0455
7,CAAGTGCG,-0.0607
8,ACGGTTAA,0.258
9,CGTGAAGC,-0.326
10,GAAAGGTA,0.363
11,CGGGTGTA,0.0123
12,AAGGGGGT,-0.271
13,GGTACCTA,0.398
14,AACCCGAA,0.327
15,AGGTCGTC,0.0799
16,CGGGTTAA,0.356
17,GCCAGGGA,-0.174
18,CACCAGGA,0.0532
19,AATCCAAC,-0.0925
20,AACTGTCT,-0.105
21,CTACCCTC,0.35
22,AAGCACAA,0.154
23,ACTATGAT,-0.00467
24,AGTTATGC,0.0469
25,AGAGTCAG,-0.145
26,ACCAGCAA,0.26

row,Sequence,PBM E-score
1,GTTGAAGA,-0.0696
2,ACTAGAGG,-0.0174
3,ACGGTAAC,0.364
4,CTTCTACA,-0.0296
5,CATCTTAA,-0.0359
6,AAGTAACC,0.393
7,AACTACCT,0.286
8,GTGGTAAA,-0.0285
9,CGCGGCAG,-0.049
10,CCTGACCG,0.0354
11,CCCAAGGA,0.00233
12,CCAGTTTA,0.073
13,ATGGGTTA,0.455
14,GCCGAGGC,-0.0423
15,AGGGGTAG,0.312
16,CAAAACCC,0.349
17,GGGGGTAC,0.186
18,CACTGTAA,0.0817
19,CACCGCGG,0.176
20,AGAGACCA,0.121
21,AATACCCG,0.177
22,CGTCTAGC,-0.21
23,GAGAGCAC,-0.00012
24,CACAACCA,0.343
25,CACCCTAC,0.328
26,GACCTTGC,0.133

row,Sequence,PBM E-score
1,GCTTAAAC,-0.0479
2,CGGCGTTA,0.0618
3,GAAGGAGA,-0.122
4,CAGCAAGC,-0.389
5,ACGTACCT,-0.126
6,GATTTAGC,0.118
7,GACAACCC,0.35
8,ACGCGAAG,0.0536
9,CTGTACTA,0.0369
10,AGGGTATG,0.395
11,ATGTTATG,0.158
12,AGAGTAAG,0.0042
13,ACGGTACA,0.213
14,CGTTACTA,0.0809
15,GCAGCACA,-0.0816
16,CACCTTAG,0.245
17,AGGTAATA,0.263
18,AGGTGGTC,0.142
19,ATAACATA,0.146
20,CGGGTTTA,0.205
21,GACCCCTA,0.276
22,AACCTCGC,0.295
23,CCTTTAAC,0.352
24,ATAGGTAC,0.36
25,CGCCCTAG,-0.00248
26,CAACCCCC,-0.212

row,Sequence,PBM E-score
1,AACGAGAG,-0.138
2,CACGGTCA,0.262
3,ACCACCCA,0.252
4,AACAGCGG,-0.195
5,AACCTTAA,0.352
6,CGGTACAG,0.12
7,GTAAAGGA,-0.0539
8,GCTTTGAC,0.0804
9,GTAGGGTA,0.429
10,CCCTACAC,0.0286
11,AGGGTTAG,0.431
12,AACCCAAA,0.35
13,ACCTATAC,0.249
14,ATAGAAGC,-0.0622
15,AGGTACCC,0.451
16,CAAGTGAG,-0.196
17,ACTACCCG,0.261
18,AAAATGTG,-0.0329
19,CACCTTTA,0.118
